IL1B secr inh: qHTS for Inhibitors of Inflammasome Signaling: IL-1-beta AlphaLISA Primary Screen; 4.7% of 360,000 active; activity change, % at 57.5 µM; AID 743279, 2014; THP-1 LPS/ATP IL-1B secretion, AlphaLISA, 16 h; stronger effect = lower value; in the data active = activity change below about -50%; inconclusive = mostly about -30% to -49%
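Secreted IL-1B measured by AlphaLISA bead assay after 16 h compound exposure of THP-1 cells; compounds (final up to 57.5 uM) added 1 h before LPS (250 ng/mL) and ATP (1.25 mM) stimulation; lower signal means less secretion.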
DT40 TDP1 no CPT: qHTS for Inhibitors of human tyrosyl-DNA phosphodiesterase 1 (TDP1): qHTS in cells in absence of CPT | DT40 Tdp1-/- hTDP1 cells, no CPT, ATP luminescence, 48 h | Potency, µM (highest dose often 46.2 µM), actives largely listed as inhibitors | 15% of 420,000 active | AID 686978, 2013; also: nearly all actives have a fitted effect of over 55% in size
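Stably hTDP1-transfected Tdp1-null chicken DT40 cells were treated with library compounds minus camptothecin and grown for at least 48 hr at 37 °C, after which cellular ATP was quantified by luminescence.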
TDP1 cell CPT: qHTS for Inhibitors of human tyrosyl-DNA phosphodiesterase 1 (TDP1): qHTS in cells in presence of CPT. chicken DT40 Tdp1-/-;hTDP1 cells + 20 nM CPT, ATP luminescence, 48 h. Potency, µM (highest dose often 46.2 µM), usual class: inhibitors. 12% of 420,000 active. AID 686979, 2013; also: nearly all actives have a fitted effect of over 55% in size
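Chicken DT40 Tdp1-/- cells complemented with human TDP1, 400 cells/well, exposed to compounds plus 20 nM camptothecin for at least 48 h at 37 C; viability read as ATP content by CellTiter-Glo luminescence.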
HT1080-NT tox: qHTS for induction of synthetic lethality in tumor cells producing 2HG: qHTS for the HT-1080-NT fibrosarcoma cell line | AID 686970, 2013 | Potency, µM (titrated, usually from 46.1 µM), hits mostly cytotoxic | HT-1080-NT fibrosarcoma viability, CellTiter-Glo ATP luminescence, 48 h | 1.6% of 360,000 active;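 also: NT is the 2HG producing partner of a matched IDH1 knockdown line; nearly all actives have a fitted effect of over 55% in size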
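HT-1080-NT fibrosarcoma cells (2HG-overproducing), 750 cells/well in RPMI with 5% FBS, dosed after 2 h and incubated 48 h at 37C. CellTiter-Glo luminescence normalized to DMSO and no-cell wells; concentration-response curves fitted and classed.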
HT1080 IDH1KD tx: qHTS for induction of synthetic lethality in tumor cells producing 2HG: qHTS for the HT-1080-IDH1KD cell line; HT-1080 IDH1 knockdown viability, ATP luminescence, 48 h; Potency, µM (titrated, usually from 46.1 µM), usual class: cytotoxic; 2% of 360,000 active
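Using the IDH1-knockdown HT-1080 line run in the same batch and compound series as the NT line, viability after 48 h at 37 °C was determined by CellTiter-Glo luminescence and expressed as % activity.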
A number is an active result; 0 = inactive; ? = inconclusive; - = no result given; ! = not active in a repeat. This is a sample that favours compounds with a hit; in the whole collection about 19% have one here. Unless noted, calls follow the shape of the dose curve; as a rule, active = well fitted curve in the direction sought with a large enough effect; inconclusive = small, poorly fitted or top-dose-only effect, or another doubt; inactive = no such curve, though single readings can be large; an effect the other way counts as inactive or inconclusive.

SMILES | IL1B secr inh | DT40 TDP1 no CPT | TDP1 cell CPT | HT1080-NT tox | HT1080 IDH1KD tx
OC(O)C(Cl)(Cl)Cl | - | 0 | 0 | - | -
CNS(=O)(=O)c1ccc(N=Cc2c(O)n(-c3ccccc3)c(=O)[nH]c2=O)cc1 | 0 | 0 | 0 | 0 | 0
C[C@@]1(CO)[C@H](O)CC[C@@]2(C)[C@H]1CC[C@H]1C[C@@H]3C[C@@]12CC[C@]3(O)CO | - | 0.131µM | 0.104µM | - | -
C=CCc1cccc(C=Nc2c[nH]c(=O)[nH]c2=O)c1O | 0 | 0 | 18µM | 0 | 0
CCCCCCn1c(=O)c(C(=O)Nc2c(C)n(C)n(-c3ccccc3)c2=O)c(O)c2ccccc21 | 0 | 6.51µM | 5.17µM | ? | 0
c1ccc(C(c2ccccc2)N2CCN(c3ccc4ccccc4n3)CC2)cc1 | 0 | ? | ? | 0 | 0
COc1ccc2cc1Oc1ccc(cc1)C[C@H]1c3cc(c(OC)cc3CCN1C)Oc1c(OC)c(OC)cc3c1[C@H](C2)N(C)CC3 | -95.8 | 11.2µM! | 5.01µM! | 5.8µM | 14.6µM
O=C1NC(=S)SC1=Cc1ccc(N(CCCl)CCCl)cc1 | 0 | 16.4µM | 13µM | 0 | 0
Cc1ccccc1NC(=O)CCl | -86 | 23µM | 18µM | 0 | 0
CCN(CC)CCCOC(=O)C(OC(C)C)(c1ccccc1)c1ccccc1 | -56.3 | 18.4µM | 23.1µM | ? | ?
CCC(C(=O)Nc1ccccc1C(=O)OC)n1nc(C)c2c(C)n(-c3ccc(C)cc3)nc2c1=O (configuration not stated) | - | 11.6µM | 7.31µM | - | -
CCC1C(c2cc(OC)c(OC)c(OC)c2)c2cc3c(cc2OC1N1CCCC1)OCO3 (configuration not stated) | 0 | 4.1µM | 5.2µM | ? | ?
COCc1cc(C)c(C#N)c(=S)[nH]1 | 0 | 0.82µM | 1.16µM | 0 | 0
Cc1ccc(N2C(=O)CC(=O)NC2=O)cc1Cl | 0 | 0 | 0 | 0 | 0
Cc1cccc(-n2c(O)c(/C=C3/C(c4ccccc4)=Nc4ccccc43)c(=O)[nH]c2=O)c1 | 0 | 2.31µM | 2.91µM | 16.4µM | 5.8µM
C#CCC(Cc1cnc2nc(N)nc(N)c2n1)c1ccc(C(=O)N[C@@H](CCC(=O)O)C(=O)O)cc1 (some centres not stated) | - | 0.0237µM | 0.0335µM | - | -
C#CCOc1ccc2c(c1)c(C(C)=O)c(C)n2Cc1ccccc1 | 0 | ? | 0 | 0 | 0
Nc1c(C(=O)NCCN2CCOCC2)c2nc3ccccc3nc2n1Cc1ccco1 | 0 | 14.6µM | ? | 0 | 0
CC1CCCCN1CC(=O)c1ccc2cc[nH]c2c1 (configuration not stated) | 0 | 0 | 0 | 0 | 0
COc1ccc(C(c2nnnn2C(C)(C)C)N2CCC3(CC2)C(=O)NCN3c2ccccc2)cc1 (configuration not stated) | 0 | ? | ? | 0 | 0
CN1CC[C@]23c4c5ccc(O)c4O[C@H]2[C@@H](O)C=C[C@H]3[C@H]1C5 | - | 0 | 0 | - | -
CC(=O)O[C@@]12CO[C@@H]1C[C@@H](O)[C@@]1(C)C(=O)[C@H](O)C3=C(C)[C@@H](OC(=O)[C@H](O)[C@@H](NC(=O)c4ccccc4)c4ccccc4)C[C@@](O)([C@@H](OC(=O)c4ccccc4)C12)C3(C)C (some centres not stated) | 0 | 0.065µM | 0.046µM | 0.21µM | 0.013µM
COc1ccc(CCn2c(O)c(C=Nc3ccc(NC(C)=O)cc3)c(=O)[nH]c2=O)cc1OC | 0 | 0 | ? | ? | 0
COC(=O)C1=C(c2ccc(F)cc2OCc2ccccc2)C[C@@H]2CC[C@H]1N2C(=O)NCc1ccccc1OC | 0 | ? | 26µM | 0 | 0
O=C(O)c1ccc(/C=C/c2nc3ccccc3c(=O)n2-c2ccc(Br)cc2)cc1 | ? | ? | 0 | 0 | 0
SMILES | IL1B secr inh | DT40 TDP1 no CPT | TDP1 cell CPT | HT1080-NT tox | HT1080 IDH1KD tx
C=CCN1C[C@H](C)N([C@@H](c2ccccc2)c2ccc(C(=O)N(CC)CC)cc2)C[C@H]1C | - | 0 | 0 | - | -
CC(C)CN1CCN(Cc2cccc3c2OCO3)CC1CCO (configuration not stated) | 0 | 0 | 0 | 0 | 0
O=C(c1ccco1)c1cn(Cc2ccccc2Cl)c2ccccc12 | 0 | ? | 18µM | 0 | ?
C[C@]12CC[C@H]3[C@@H](CCC4=CC(=O)CC[C@@]43C)[C@@H]1CC[C@@H]2O | 0 | 0 | 0 | ? | 0
CC(=O)c1cccc(NC(=O)c2cccn(Cc3cccc(C)c3)c2=O)c1 | - | 20.6µM | 23.1µM | - | -
COc1cccc2c1C13CC[N+]4(CC5CC5)CO[C@]1(CCC(=O)C3)C4C2 | - | 0 | 0 | - | -
COC(=O)C1=C(c2ccc(F)cc2OCc2ccccc2)C[C@@H]2CC[C@H]1N2C(=O)NCc1cc(C)oc1C(F)(F)F | 0 | ? | 21µM | 0 | 0
NC(=NCCC[C@H](N)C(=O)O)N[N+](=O)[O-] | - | 0 | 0 | - | -
O=C(Nc1ccc(Br)cc1C(=O)c1ccccc1Cl)c1ccccc1F | - | 0 | 0 | - | -
CCOP(=O)(Cc1ccccc1)OCC | 0 | 0 | 0 | 0 | 0
CCOc1cc2[nH]c(=S)n(CCCC(=O)N3CCC4(CC3)OCCO4)c(=O)c2cc1OCC | 0 | 0 | 0 | 0 | 0
COc1cccc(/C=C/c2nc3ccccc3c(=O)n2-c2ccc(Cl)cc2)c1OC | - | ? | 14.6µM | - | -
CC(C)(C)OC(=O)COc1cc(OCC(=O)OC(C)(C)C)c2c(=O)cc(-c3ccccc3)oc2c1 | -67.4 | 18.4µM | ? | ? | ?
CCC(C)(C)n1nnnc1C(c1cccc(C#N)c1)N1CCN(c2cc(C)ccc2C)CC1 (configuration not stated) | 0 | 23µM | 16µM | 0 | 0
COc1ccc(N2CCN(C(=O)CCCCCn3c(=S)[nH]c4ccc(N5CCOCC5)cc4c3=O)CC2)cc1 | 0 | 2.9µM | 4.1µM | 0 | 0
O=C1NC(=O)C(=Cc2ccc(-c3cc(Cl)ccc3[N+](=O)[O-])o2)C(=O)N1 | 0 | ? | 16µM | 0 | 0
CC12CCC3c4ccc(OP(=O)(N5CC5)N5CC5)cc4CCC3C1CCC2=O (configuration not stated) | 0 | 13µM | 14.6µM | 0 | 0
CC1=Nc2cc(C(=O)N3CCC4(CC3)OCCO4)ccc2Sc2ccc(Cl)cc21 | 0 | ? | ? | 0 | 0
CC12CCC(=O)C=C1CCC1C2CCC2(C)C(O)CCC12 (configuration not stated) | 0 | ? | 23.1µM | 0 | 0
O=C1Nc2cc(C(=O)N3CCC4(CC3)OCCO4)ccc2S/C1=C\c1ccccc1 | 0 | ? | ? | ? | ?
CN(C)C(=O)Oc1cccc(OCc2n(C)c3ccccc3[n+]2C)c1 | 0 | 0 | 0 | 0 | 0
Cc1cc(C(=O)CS(=O)(=O)c2ccccc2)cc(C)c1OC(=O)N(C)C | 0 | 18µM | ? | 0 | 0
CN(C)C/C=C(\c1ccc(Br)cc1)c1cccnc1 | 0 | ? | 0 | ? | ?
COc1ccc(-n2c(=S)[nH]c3ccc(C)cc3c2=O)cc1 | 0 | 0 | 0 | 0 | 0
OCCN1CCN(CCCN2c3ccccc3Sc3ccc(C(F)(F)F)cc32)CC1 | -57 | 18µM | 16µM | 13µM | 23µM

Compound activity deposited in PubChem BioAssay by National Center for Advancing Translational Sciences (NCATS).
